The source of these data is PubChem BioAssay (EPA / NIEHS).

Results filed as inconclusive are left out. Some compounds were tested as several samples or in several runs, with calls that do not always agree. Calls of active or inactive are those of the source. Rule for the calls, unless noted: active = hit-call score of the fitted dose curve at least 0.9, where 1 is the maximum; inconclusive = response in the unintended direction; inactive = score below 0.9.

A short description of assay [1]: ATG_TAL_CIS: Attagene CIS-FACTORIAL HepG2 Assay for human TAL Basal Promoter (AID 2282966; active = hit-call score of the fitted dose curve at least 0.9, where 1 is the maximum; inactive = score below 0.9;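 note: background control endpoint measuring basal TAL promoter reporter mRNA not a specific factor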). As to conditions: HepG2 Attagene cis-factorial TAL promoter reporter; actives raise or lower the signal. The gist of the method:
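Human hepatoma HepG2 cells, transfected with promoter-regulated reporter units, were treated 24 h. Reporter transcript levels, measured through RT-PCR and capillary electrophoresis, were fitted for gain or loss relative to DMSO.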

The target in assay [2] is X-box-binding protein 1 (Homo sapiens) (UniProt P17861). In words: ATG_Xbp1_CIS: Attagene CIS-FACTORIAL HepG2 Assay for human X-box Binding Protein 1 (XBP1) (AID 2282972; active = hit-call score of the fitted dose curve at least 0.9, where 1 is the maximum; inactive = score below 0.9). As to conditions: HepG2 XBP1 cis-element reporter, Attagene multiplex; actives raise or lower the signal. In short, it runs like this: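 Reporter transcripts were quantified by RT-PCR with fluorescent primer extension and capillary electrophoresis after 24 h chemical exposure. Cells: transiently transfected HepG2 carrying cis-regulated reporter constructs; data fitted bidirectionally relative to DMSO.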

Assay [3] has as its target Estrogen-related receptor gamma (Homo sapiens) (UniProt P62508). The assay is described as follows: ATG_ERRg_TRANS: Attagene TRANS-FACTORIAL HepG2 Assay for human Estrogen-Related Receptor gamma (ERRg) (AID 2282977).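 Note: hits increase reporter signal over DMSO so potencies reflect activators.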 The note with it: HepG2 Attagene TRANS reporter, ERRg transactivation. The gist of the method: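 Exogenous NR-Gal4 chimera activity measured as reporter transcript induction after 24 h in transiently transfected HepG2 cells. RNA reverse-transcribed, PCR-amplified, 6-FAM-labelled and resolved by capillary electrophoresis; increase over DMSO baseline.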

For assay [4], the target named is Bile acid receptor (Homo sapiens) (UniProt Q96RI1). The assay is described as follows: ATG_FXR_TRANS: Attagene TRANS-FACTORIAL HepG2 Assay for Farnesoid X Receptor (FXR) (AID 2282979).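 Note: hits raise reporter mRNA above DMSO so AC50 marks FXR activation.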 The note with it: HepG2 Attagene TRANS FXR-GAL4 reporter transcription. In short, it runs like this: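 After 24 h chemical treatment of transfected HepG2 cells, GAL4-UAS reporter transcripts driven by an exogenous FXR-GAL4 fusion were measured by RT-PCR and capillary electrophoresis. Increases over DMSO were fitted.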

Assay [5] addresses Oxysterols receptor LXR-alpha (Homo sapiens) (UniProt Q13133). In words: ATG_LXRa_TRANS: Attagene TRANS-FACTORIAL HepG2 Assay for human Liver X Receptor alpha (LXRa) (AID 2282980). As to conditions: HepG2 Attagene TRANS reporter, LXRa transactivation. In short, it runs like this: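 In this multiplexed TRANS system, compounds act on HepG2 cells carrying GAL4-UAS reporter units and a receptor-GAL4 fusion for 24 h. Induced reporter RNA is amplified, fluorescently labelled and sized by capillary electrophoresis, with DMSO as baseline.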

Assay [6] addresses Hepatocyte nuclear factor 4-alpha (Homo sapiens) (UniProt P41235). In words: ATG_HNF4a_TRANS: Attagene TRANS-FACTORIAL HepG2 Assay for human Hepatocyte Nuclear Factor 4 alpha (HNF4a) (AID 2282982). The note with it: HepG2 HNF4a transactivation reporter, mRNA readout. The gist of the method: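 In this trans-factorial format, a chimeric HNF4a-GAL4 fusion drives a GAL4-UAS reporter in transfected HepG2 liver cells. After 24 h treatment, reporter mRNA induction is measured by RT-PCR with capillary electrophoresis, relative to DMSO.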

A short description of assay [7]: ATG_M_06_TRANS: Attagene TRANS-FACTORIAL HepG2 Assay for M06 Transcription Factor (Internal Marker) (AID 2282983). As to conditions: HepG2 Attagene TRANS M06 internal marker reporter. In short, it runs like this:
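Multi-reporter-transfected HepG2, 24 h treatment; reporter transcripts quantified via RT-PCR, primer-extension labelling and CE. DMSO-normalized gain-of-signal fit.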

A short description of assay [8]: ATG_M_32_TRANS: Attagene TRANS-FACTORIAL HepG2 Assay for M32 Transcription Factor (Internal Marker) (AID 2282984). As to conditions: HepG2 Attagene TRANS M32 internal marker reporter. In short, it runs like this: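 After 24 h dosing of transfected HepG2 cells, total RNA was reverse-transcribed, reporter sequences PCR-amplified, 6-FAM labelled by primer extension and HpaI-digested before capillary electrophoresis. Signal increase over DMSO was fitted.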

Assay [9] addresses Nuclear receptor subfamily 4 group A member 2 (Homo sapiens) (UniProt P43354). The assay is described as follows: ATG_NURR1_TRANS: Attagene TRANS-FACTORIAL HepG2 Assay for human Nuclear Receptor Related Protein 1 (NURR1) (AID 2282985). The note with it: HepG2 Attagene TRANS reporter, mRNA readout. In short, it runs like this: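 Chimeric NR-Gal4 fusion activity measured in HepG2 after 24 h treatment. Reporter transcripts detected by RT-PCR and capillary electrophoresis fluorescence; positive-direction curve fitting against DMSO.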

The target of assay [10] is Transcriptional activator Myb (Homo sapiens) (UniProt P10242). In words: ATG_Myb_CIS: Attagene CIS-FACTORIAL HepG2 Assay for human Myeloblastosis (Myb) Proto-Oncogene Transcription Factor (AID 2282986; active = hit-call score of the fitted dose curve at least 0.9, where 1 is the maximum; inactive = score below 0.9). The note with it: HepG2 Attagene CIS-FACTORIAL Myb reporter transcription; actives raise or lower the signal. In short, it runs like this:
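In this HepG2 transient-transfection format, cis-regulated reporter mRNA is quantified 24 h post-dosing by RT-PCR with capillary electrophoresis, fitted bidirectionally to DMSO baseline.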

The nature of assay [11]: ATG_TGFb_CIS: Attagene CIS-FACTORIAL HepG2 Assay for human Transforming Growth Factor (TGF) (AID 2282967; active = hit-call score of the fitted dose curve at least 0.9, where 1 is the maximum; inactive = score below 0.9). The note with it: HepG2 Attagene CIS TGFb reporter, mRNA transcription; actives raise or lower the signal. The gist of the method: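 Endogenous TGFB1-linked transcription factor activity read as reporter mRNA via RT-PCR and capillary electrophoresis, 24 h after dosing transiently transfected HepG2 cells. Gain or loss of signal fitted relative to DMSO.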

A short description of assay [12]: ATG_VDRE_CIS: Attagene CIS-FACTORIAL HepG2 Assay for human Vitamin D Receptor Element (VDRE) (AID 2282968; active = hit-call score of the fitted dose curve at least 0.9, where 1 is the maximum; inactive = score below 0.9). As to conditions: HepG2 VDRE cis-reporter transcription, actives raise or lower the signal. The gist of the method:
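Steps: transfect HepG2 with multiple reporter transcription units; dose chemicals 24 h; isolate RNA; RT-PCR; label with 6-FAM primer extension; HpaI digest; capillary electrophoresis. Curves fitted both directions against DMSO.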

The target in assay [13] is Nuclear receptor subfamily 1 group I member 3 (Homo sapiens) (UniProt Q14994). In words: ATG_CAR_TRANS: Attagene TRANS-FACTORIAL HepG2 Assay for human Constitutive Androstane Receptor (CAR) (AID 2282969).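 Note: activators raise reporter mRNA above DMSO so AC50 marks induction.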 The note with it: HepG2 Attagene TRANS-FACTORIAL CAR reporter. In short, it runs like this: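 Steps: transient transfection of HepG2 with multiple GAL4-UAS reporter units; 24 h compound incubation; RNA isolation, RT-PCR, 6-FAM primer extension, HpaI digest; capillary electrophoresis. Gain-of-signal relative to DMSO negative control.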

The target in assay [14] is Androgen receptor (Homo sapiens) (UniProt P10275). The assay is described as follows: ATG_AR_TRANS: Attagene TRANS-FACTORIAL HepG2 Assay for human Androgen Receptor (AR) (AID 2282973). As to conditions: HepG2 Attagene TRANS-FACTORIAL AR reporter transcription. The gist of the method: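 Chimeric nuclear receptor–Gal4 activity was assessed in human HepG2 hepatocytes after 24 h chemical dosing. Induced reporter mRNA was detected via labelled RT-PCR fragments on capillary electrophoresis, and gain of signal was analysed against DMSO.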

Assay [15] can be described thus: ATG_M_19_TRANS: Attagene TRANS-FACTORIAL HepG2 Assay for M19 Transcription Factor (Internal Marker) (AID 2282974). As to conditions: HepG2 Attagene TRANS-FACTORIAL M19 internal marker reporter. In short, it runs like this: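 Using RT-PCR and capillary electrophoresis, reporter mRNA from transiently transfected human HepG2 cells was quantified following 24 h exposure; activity was fitted in the positive direction against DMSO.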

For assay [16], the target named is Glucocorticoid receptor (Homo sapiens) (UniProt P04150). The assay is described as follows: ATG_GR_TRANS: Attagene TRANS-FACTORIAL HepG2 Assay for human Glucocorticoid Receptor (GR) (AID 2282978).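 Note: activators score as hits since higher reporter transcript over DMSO is fitted.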 As to conditions: HepG2 Attagene TRANS GR reporter, mRNA transcription. The gist of the method:
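Exogenous NR-GAL4 fusion activity was assessed through induced GAL4-UAS reporter transcripts in transfected human HepG2 cells, quantified after 24 h by RT-PCR and fluorescent capillary electrophoresis with DMSO as baseline.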

Assay [17] concerns the target Estrogen receptor (Homo sapiens) (UniProt P03372). In words: ATG_ERa_TRANS: Attagene TRANS-FACTORIAL HepG2 Assay for human Estrogen Receptor alpha (ERa) (AID 2282970). As to conditions: HepG2 Attagene TRANS ERa GAL4 reporter, mRNA. The gist of the method: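 Signal derives from fluorescence of labelled reporter PCR fragments separated by capillary electrophoresis. HepG2 cells transiently carrying multiple GAL4-UAS reporter units were treated 24 hours, and induction above DMSO baseline was fitted as activity.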

The nature of assay [18]: ATG_GAL4_TRANS: Attagene TRANS-FACTORIAL HepG2 Assay for GAL4 (Internal Marker) (AID 2282976). As to conditions: HepG2 Attagene TRANS GAL4 internal marker reporter. The gist of the method:
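Liver HepG2 line bearing multiplexed GAL4-UAS reporter constructs; 24 h chemical treatment. Transcripts were quantified as fluorescent fragments on capillary electrophoresis after RT-PCR and HpaI cut, with activity fitted upward from DMSO.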

In assay [19] the target is Steroid hormone receptor ERR1 (Homo sapiens) (UniProt P11474). The assay is described as follows: ATG_ERRa_TRANS: Attagene TRANS-FACTORIAL HepG2 Assay for human Estrogen-Related Receptor alpha (ERRa) (AID 2282971). The note with it: HepG2 Attagene TRANS reporter, ERRa transactivation. In short, it runs like this: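 Signal gain relative to DMSO for an ERRa-Gal4 chimeric receptor, read as reporter mRNA by RT-PCR/capillary electrophoresis. Human HepG2 liver cells, transient multiplex reporter transfection, 24 h chemical exposure.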
Chain of Steroid hormone receptor ERR1 (Homo sapiens) (P11474 whole entry, looked up, the tested form may be a part): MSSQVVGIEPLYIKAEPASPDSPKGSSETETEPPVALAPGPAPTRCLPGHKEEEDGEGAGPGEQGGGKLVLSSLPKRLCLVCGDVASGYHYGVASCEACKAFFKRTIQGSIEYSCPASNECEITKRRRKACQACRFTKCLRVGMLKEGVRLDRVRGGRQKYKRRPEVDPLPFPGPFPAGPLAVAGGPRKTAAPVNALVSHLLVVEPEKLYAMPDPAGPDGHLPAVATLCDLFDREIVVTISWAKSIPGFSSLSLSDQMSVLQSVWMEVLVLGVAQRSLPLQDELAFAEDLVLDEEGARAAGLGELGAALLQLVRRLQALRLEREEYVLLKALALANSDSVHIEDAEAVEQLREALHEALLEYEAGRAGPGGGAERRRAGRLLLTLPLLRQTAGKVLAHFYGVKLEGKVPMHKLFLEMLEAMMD

Chain of Transcriptional activator Myb (Homo sapiens) (P10242 whole entry, looked up): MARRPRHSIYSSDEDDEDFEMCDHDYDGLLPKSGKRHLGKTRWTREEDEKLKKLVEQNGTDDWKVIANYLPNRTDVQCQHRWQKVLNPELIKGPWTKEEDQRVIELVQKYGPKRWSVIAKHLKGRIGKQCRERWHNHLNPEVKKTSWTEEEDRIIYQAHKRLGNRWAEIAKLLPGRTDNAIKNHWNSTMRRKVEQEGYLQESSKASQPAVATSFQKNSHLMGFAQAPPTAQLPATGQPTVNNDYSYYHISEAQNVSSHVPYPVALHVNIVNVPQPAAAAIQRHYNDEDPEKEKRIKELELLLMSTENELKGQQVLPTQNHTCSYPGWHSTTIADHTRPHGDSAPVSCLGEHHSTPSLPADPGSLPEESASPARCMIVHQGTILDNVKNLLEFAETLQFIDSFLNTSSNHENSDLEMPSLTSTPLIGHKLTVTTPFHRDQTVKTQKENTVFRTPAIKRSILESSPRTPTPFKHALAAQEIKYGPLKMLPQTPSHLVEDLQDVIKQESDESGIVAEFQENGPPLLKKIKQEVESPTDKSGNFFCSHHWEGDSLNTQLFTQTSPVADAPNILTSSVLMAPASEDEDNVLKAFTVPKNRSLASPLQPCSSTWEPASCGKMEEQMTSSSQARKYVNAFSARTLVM
Chain of Bile acid receptor (Homo sapiens) (Q96RI1 whole entry, looked up, the tested form may be a part): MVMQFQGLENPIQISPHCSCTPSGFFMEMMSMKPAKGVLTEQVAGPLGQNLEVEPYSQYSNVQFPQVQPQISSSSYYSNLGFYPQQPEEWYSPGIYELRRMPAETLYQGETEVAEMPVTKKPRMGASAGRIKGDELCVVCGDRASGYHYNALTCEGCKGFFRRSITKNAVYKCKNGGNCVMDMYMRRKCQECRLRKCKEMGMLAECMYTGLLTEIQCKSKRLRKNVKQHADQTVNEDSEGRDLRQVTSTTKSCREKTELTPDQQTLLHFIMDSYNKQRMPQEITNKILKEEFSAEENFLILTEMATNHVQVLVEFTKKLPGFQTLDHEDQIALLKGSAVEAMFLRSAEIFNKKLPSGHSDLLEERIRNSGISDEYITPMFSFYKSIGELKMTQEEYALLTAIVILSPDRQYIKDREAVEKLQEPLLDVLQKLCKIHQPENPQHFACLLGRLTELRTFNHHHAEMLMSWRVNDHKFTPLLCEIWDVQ
Chain of Hepatocyte nuclear factor 4-alpha (Homo sapiens) (P41235 whole entry, looked up, the tested form may be a part): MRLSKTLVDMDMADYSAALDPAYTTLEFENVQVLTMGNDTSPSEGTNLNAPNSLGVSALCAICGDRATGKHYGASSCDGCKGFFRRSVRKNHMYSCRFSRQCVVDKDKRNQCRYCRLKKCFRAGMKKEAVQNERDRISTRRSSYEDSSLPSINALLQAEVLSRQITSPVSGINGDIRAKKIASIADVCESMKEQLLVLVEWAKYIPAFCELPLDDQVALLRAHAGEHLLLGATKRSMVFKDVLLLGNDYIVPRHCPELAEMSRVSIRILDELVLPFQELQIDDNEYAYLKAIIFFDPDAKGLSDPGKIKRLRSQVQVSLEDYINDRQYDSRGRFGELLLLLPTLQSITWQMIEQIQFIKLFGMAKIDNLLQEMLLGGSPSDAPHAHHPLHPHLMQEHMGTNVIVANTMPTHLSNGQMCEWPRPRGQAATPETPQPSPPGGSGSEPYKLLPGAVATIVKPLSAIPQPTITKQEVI
Chain of X-box-binding protein 1 (Homo sapiens) (P17861 whole entry, looked up): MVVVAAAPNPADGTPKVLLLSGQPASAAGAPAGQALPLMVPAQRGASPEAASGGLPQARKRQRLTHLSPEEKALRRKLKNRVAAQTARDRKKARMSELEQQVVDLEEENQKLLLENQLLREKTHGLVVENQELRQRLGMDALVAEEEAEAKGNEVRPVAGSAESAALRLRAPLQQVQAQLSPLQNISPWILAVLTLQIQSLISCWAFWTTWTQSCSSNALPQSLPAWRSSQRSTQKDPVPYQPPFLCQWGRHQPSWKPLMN
Chain of Oxysterols receptor LXR-alpha (Homo sapiens) (Q13133 whole entry, looked up, the tested form may be a part): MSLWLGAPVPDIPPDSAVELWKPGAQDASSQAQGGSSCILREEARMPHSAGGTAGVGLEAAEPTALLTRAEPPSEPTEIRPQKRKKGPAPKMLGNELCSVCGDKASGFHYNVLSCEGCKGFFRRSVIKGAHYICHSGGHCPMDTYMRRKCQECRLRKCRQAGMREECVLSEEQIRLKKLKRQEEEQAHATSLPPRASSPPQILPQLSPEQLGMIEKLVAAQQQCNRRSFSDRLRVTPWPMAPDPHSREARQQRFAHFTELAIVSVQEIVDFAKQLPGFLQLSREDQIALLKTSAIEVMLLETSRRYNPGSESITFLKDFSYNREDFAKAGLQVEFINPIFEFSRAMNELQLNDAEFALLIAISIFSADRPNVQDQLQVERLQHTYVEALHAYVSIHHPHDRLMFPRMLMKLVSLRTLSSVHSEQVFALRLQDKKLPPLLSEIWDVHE
Chain of Nuclear receptor subfamily 1 group I member 3 (Homo sapiens) (Q14994 whole entry, looked up, the tested form may be a part): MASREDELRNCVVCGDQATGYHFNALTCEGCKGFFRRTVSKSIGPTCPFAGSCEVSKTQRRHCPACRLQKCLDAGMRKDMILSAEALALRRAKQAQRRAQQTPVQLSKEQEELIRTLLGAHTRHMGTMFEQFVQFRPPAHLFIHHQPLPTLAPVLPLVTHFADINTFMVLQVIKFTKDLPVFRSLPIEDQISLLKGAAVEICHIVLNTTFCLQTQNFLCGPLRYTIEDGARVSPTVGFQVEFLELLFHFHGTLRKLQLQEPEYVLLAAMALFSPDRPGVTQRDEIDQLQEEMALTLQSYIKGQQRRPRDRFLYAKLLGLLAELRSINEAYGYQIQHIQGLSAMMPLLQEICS
Chain of Nuclear receptor subfamily 4 group A member 2 (Homo sapiens) (P43354 whole entry, looked up, the tested form may be a part): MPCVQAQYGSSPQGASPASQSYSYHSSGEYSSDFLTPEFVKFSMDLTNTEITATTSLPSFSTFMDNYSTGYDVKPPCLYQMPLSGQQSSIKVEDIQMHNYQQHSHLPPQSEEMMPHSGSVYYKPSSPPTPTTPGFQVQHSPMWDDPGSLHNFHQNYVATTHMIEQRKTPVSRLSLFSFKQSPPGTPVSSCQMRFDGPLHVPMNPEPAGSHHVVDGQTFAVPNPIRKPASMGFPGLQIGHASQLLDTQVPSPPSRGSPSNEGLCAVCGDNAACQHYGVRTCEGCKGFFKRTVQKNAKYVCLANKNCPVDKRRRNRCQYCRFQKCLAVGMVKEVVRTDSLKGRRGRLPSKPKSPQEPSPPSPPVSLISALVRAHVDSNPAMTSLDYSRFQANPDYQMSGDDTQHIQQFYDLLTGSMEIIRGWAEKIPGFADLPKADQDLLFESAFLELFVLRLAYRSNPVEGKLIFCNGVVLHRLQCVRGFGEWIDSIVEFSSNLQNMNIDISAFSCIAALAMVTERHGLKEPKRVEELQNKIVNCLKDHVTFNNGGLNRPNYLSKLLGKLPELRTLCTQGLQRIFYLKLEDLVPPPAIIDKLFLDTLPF
Chain of Estrogen receptor (Homo sapiens) (P03372 whole entry, looked up, the tested form may be a part): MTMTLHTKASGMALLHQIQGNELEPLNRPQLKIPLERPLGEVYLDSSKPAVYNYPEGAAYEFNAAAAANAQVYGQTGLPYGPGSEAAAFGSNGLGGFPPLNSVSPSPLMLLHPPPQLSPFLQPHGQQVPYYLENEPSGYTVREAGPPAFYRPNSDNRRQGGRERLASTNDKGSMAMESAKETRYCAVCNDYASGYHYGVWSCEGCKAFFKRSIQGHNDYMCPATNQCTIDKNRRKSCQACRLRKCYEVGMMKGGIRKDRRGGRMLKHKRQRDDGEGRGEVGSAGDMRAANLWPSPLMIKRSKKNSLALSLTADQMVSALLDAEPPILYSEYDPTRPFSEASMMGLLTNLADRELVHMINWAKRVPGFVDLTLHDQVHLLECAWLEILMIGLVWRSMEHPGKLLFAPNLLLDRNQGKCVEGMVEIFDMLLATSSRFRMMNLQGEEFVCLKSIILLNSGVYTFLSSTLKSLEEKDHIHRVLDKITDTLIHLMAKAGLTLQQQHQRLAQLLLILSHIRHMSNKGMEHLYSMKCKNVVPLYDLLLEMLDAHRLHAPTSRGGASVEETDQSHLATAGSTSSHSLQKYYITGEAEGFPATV
Chain of Estrogen-related receptor gamma (Homo sapiens) (P62508 whole entry, looked up, the tested form may be a part): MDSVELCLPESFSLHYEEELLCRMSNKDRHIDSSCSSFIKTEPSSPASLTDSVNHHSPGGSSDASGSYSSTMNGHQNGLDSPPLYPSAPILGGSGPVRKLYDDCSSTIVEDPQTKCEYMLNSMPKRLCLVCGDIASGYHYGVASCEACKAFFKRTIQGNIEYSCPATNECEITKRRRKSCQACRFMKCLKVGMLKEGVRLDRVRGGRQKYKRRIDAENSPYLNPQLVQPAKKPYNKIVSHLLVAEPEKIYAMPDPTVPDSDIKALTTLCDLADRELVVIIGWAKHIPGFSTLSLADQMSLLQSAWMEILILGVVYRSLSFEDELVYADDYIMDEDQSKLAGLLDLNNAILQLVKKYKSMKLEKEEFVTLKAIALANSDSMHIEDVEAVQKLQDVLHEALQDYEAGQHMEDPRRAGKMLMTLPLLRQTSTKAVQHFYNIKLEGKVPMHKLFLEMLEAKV

As to `C[C@@H]1C[C@@H]([C@H](O)CC2CC(=O)NC(=O)C2)C(=O)[C@@H](C)C1`, the AC50 (commonly the midpoint of the concentration-response curve, whichever way the signal moves) in assay [1] is 0.191 µM (active); in [2], 89.5 µM (active). Besides, the molecule was classed as inactive in [1], in assay [2], in assay [3], in [4], in [5] and in assay [6]. Besides, the outcome in assay [7], in assay [8], in [9] and in assay [10] was inactive.
Take `CC(C)CCCCCCOC(=O)c1ccccc1C(=O)OCCCCCCC(C)C`: the call in [1], in [11], in assay [12], in [13], in [2] and in assay [14] was inactive. For the same molecule, the result in [15], in [5], in assay [6] and in assay [10] was inactive.
Take `CN(C)N=O`: the result in assay [1], in [11], in assay [12], in assay [13], in assay [2] and in assay [15] was inactive. Also, the molecule was called inactive in assay [16], in assay [4], in assay [6], in [7], in [9] and in assay [10].
With `CC(Br)C(=O)O` (stereo unspecified), the result in assay [1], in [11], in assay [12], in assay [13], in assay [17] and in assay [2] was inactive. Besides, the call in assay [15], in assay [18], in assay [6], in assay [8] and in assay [10] was inactive.
With `CCSC(C)CC1CC(=O)C(C(CC)=NOC/C=C/Cl)=C(O)C1` (stereo unspecified), the call in [1], in assay [11], in assay [19], in assay [2], in assay [14] and in [15] was inactive. The call in assay [3], in assay [5], in assay [7], in assay [8], in [9] and in [10] was inactive. Moreover, the half-maximal activity concentration (AC50) in assay [12] was 11.3 µM (active).
Take `O=C(CCl)CCl`: the call in [1], in assay [11], in assay [17], in assay [7], in assay [9] and in assay [10] was inactive. Moreover, the AC50 in assay [12] is 45.4 µM (active); in [2], 48.1 µM (active).
